Experimental data: PubChem BioAssay AID492956 (The Scripps Research Institute Molecular Screening Center, 2010)
Values joined by “and” are separate entries in the source; they are usually repeats but may differ in a detail not shown here. Equal values may be shown once. In all, about 340,000 compounds went through this assay and about 3,300 (0.97%) were called active.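 The calls were made as follows: active = inhibition above the mean over all tested compounds plus 3 SD (cut at about 30% in these data); inactive = the rest.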 The list comes from a sample in which actives are over-represented; it also holds similar structures and randomly drawn compounds.

The compounds below were run against Platelet-activating factor acetylhydrolase 2, cytoplasmic (Homo sapiens) (UniProt Q99487) (assay: PAFAH2 enzyme inhibitors, primary screen, biochemical, fluorescence polarization, human (AID 492956;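 also: inhibitors block probe labeling of enzyme so polarization drops; 0% = enzyme with DMSO and 100% = wells lacking PAFAH2 protein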)). Conditions: recombinant PAFAH2, FP-rhodamine activity probe, at 3.39 µM, hits give high values.

inhibition, active:
CCCCNC(=O)N(O)C1N(/N=C/c2ccc(N(C)C)cc2)C(=S)SC1(C)C (stereo not drawn) 39%
O=C(O)c1ccccc1N=N/C(=N/Nc1cc(S(=O)(=O)O)ccc1O)c1ccccc1 50.6%
CCCc1cc(=O)n2[nH]c(SCc3ccccc3)nc2n1 58.2%
CCc1ccc(C(=O)OCC(=O)Nc2cccc(S(=O)(=O)NC3=NCCCCC3)c2)cc1 52.3%

inhibition, inactive:
Cc1cnc(C)c(N2CCN(C(=O)C3CCC(=O)N(CCc4cccc(F)c4)C3)CC2)n1 (stereo not drawn) 6.98%
Cn1c(NN)nc2sc3c(c2c1=O)CCC3 4.91%
Cc1cc(C(=O)OCC(=O)c2c(N)n(C)c(=O)n(C)c2=O)c(C)o1 10.2%
CCCCn1c(O)c(N=NC(=O)Cn2c(C(F)(F)F)nc3ccccc32)c2ccccc21 -3.07%
Cn1c(Cn2nnc3ccccc32)nnc1SCC(=O)c1ccccc1F -0.21%
COc1ccc([N+](=O)[O-])cc1NC(=O)COC(=O)/C=C/c1ccco1 14.1%
Cc1cnc(NC(=O)c2ccccn2)s1 13.5%
O=C(COc1ccc(S(=O)(=O)N2CCCCC2)cc1)NCc1ccccn1 9.09%
Cc1noc(C)c1C(=O)N(CC(=O)NC1CCCC1)Cc1ccccc1F 3.06%
Nc1nc(SCc2cccc(Br)c2)n[nH]1 -14.7%
COc1ccc(C(=O)COC(=O)c2nn(C)c(=O)c3ccccc23)c(OC)c1 1.19%
O=C(COC(=O)CCc1ccc(S(=O)(=O)N2CCOCC2)cc1)Nc1cccc(Cl)c1 0.83%
COC(=O)c1ccc(CN2CCC(CO)(Cc3ccc(OC)cc3)CC2)cc1 -1.13%
CC1(C)CC(O)C(CCC(O)c2ccccc2)C(C)(C)N1 (stereo not drawn) 4.72%
CCCCCn1c(=O)[nH]c2cc(C(=O)NCCCN3CCCCC3C)ccc2c1=O (stereo not drawn) -5.12%
O=S(=O)(NC1CC1)c1ccc(Cl)cc1 6.44%
COCCNC(=O)c1snc2ccc(Cl)cc12 -2.13%
c1ccc(CCC2=NCCn3cccc32)cc1 -3.37% and -2.16%
CSc1ccc(-c2c(C#N)c(N)nc3c2c(C)nn3-c2ccccc2)cc1 -18.9%
